# High-throughput results: PubChem, ICCB-Longwood Screening Facility, Harvard Medical School
# Compounds with a hit are over-represented: about 1.4% of the library has one in this group of screens.
# AID504770 = growth inhibition of E. coli YBA685, primary screen, V. cholerae RctB inhibitors | E. coli YBA685 rctB-dependent plasmid, OD600 growth, 3 h; stronger effect = lower value | z-score (concentration not given with the values) | 0.27% of 130,000 active | AID 504770, 2011; in the data active = z-score below about -2, passing the limit was not always enough
# Polio RdRp inh = poliovirus RdRp elongation inhibitors, primary screen, biochemical, fluorescence polarization, total intensity | poliovirus polymerase elongation; stronger effect = lower value | % elongation, % (compound at 16.7 µg/mL) | 0.66% of 150,000 active; in the data active = % elongation below about 90%
# MenB inh = M. tuberculosis MenB inhibitors, primary screen, biochemical, absorbance. AID 540299, 2011. inhibition, % (no concentration beside the values). MenB enzyme assay, absorbance read-out. 1,4-dihydroxy-2-naphthoyl-CoA synthase (Mycobacterium tuberculosis (strain ATCC 25618 / …. 0.43% of 100,000 active; in the data active = inhibition above about 21%, passing the limit was not always enough
# Mtb MbtI inh = MbtI salicylate synthase inhibitors, primary screen, biochemical, fluorescence intensity; AID 493033, 2011; inhibition, % (no concentration beside the values); purified MbtI enzyme, fluorescence intensity read-out; 0.89% of 100,000 active; in the data active = inhibition mostly above about 56%, no sharp cut-off; inactive = mostly below about 77%
# Target sequence (P9WFX0 whole entry, looked up): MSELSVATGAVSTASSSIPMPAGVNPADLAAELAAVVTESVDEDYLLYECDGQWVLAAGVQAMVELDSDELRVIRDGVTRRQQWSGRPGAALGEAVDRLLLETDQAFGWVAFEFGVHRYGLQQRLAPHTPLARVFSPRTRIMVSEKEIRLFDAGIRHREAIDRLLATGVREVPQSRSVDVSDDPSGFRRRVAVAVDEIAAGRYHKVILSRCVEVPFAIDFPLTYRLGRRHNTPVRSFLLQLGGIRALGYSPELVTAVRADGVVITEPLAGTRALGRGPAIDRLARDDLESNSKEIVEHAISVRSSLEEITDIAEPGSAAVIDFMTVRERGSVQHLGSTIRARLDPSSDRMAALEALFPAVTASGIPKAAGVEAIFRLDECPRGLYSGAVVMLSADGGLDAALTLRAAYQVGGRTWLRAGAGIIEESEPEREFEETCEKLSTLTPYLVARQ
# A number is an active result; - = inactive; . = not tested or not shown; ! = not active in a repeat.
SMILES,AID504770,Polio RdRp inh,MenB inh,Mtb MbtI inh
COc1cccc(N2C(=O)CC(Sc3nnc(C)s3)C2=O)c1 (stereo unspecified),-,-,-,100
C=C(C)Cn1c(SCC(N)=O)nc2c(c1=O)C1(CCCC1)Cc1ccccc1-2,-,.,.,.
O=C1c2ccccc2C(=O)N1Cc1ccco1,-,-,-,-
CCN(CC)c1nc2n(c(=S)n1)CCS2,-,-,30,-
Cn1c(=O)c2ncnnc2n(C)c1=O,-2.3,63.0,-,-
COC(=O)c1sc2ccccc2c1NC(=O)C1CCCCC1,-,.,.,.
COc1ccc(-c2nn(CCC#N)cc2C#N)cc1,-,-,-,.
Nn1c(=S)[nH]nc(Cc2ccco2)c1=O,-,73.0,-,.
CCc1ccc2ncc(S(=O)(=O)c3ccccc3)c(N3CCCCC3)c2c1,-,-,-,-
Oc1c(C(c2ccc(C(F)(F)F)cc2)N2CCOCC2)ccc2cccnc12 (stereo unspecified),-,-,-,63.9
Cc1occc1C(=O)NCc1ccccc1,-,-,55.9,-
Clc1ccc(OCCn2ccnc2)c(Br)c1,-2.7,-,-,-
FC(F)(F)CN(Cn1nc(-c2ccco2)oc1=S)Cn1nc(-c2ccco2)oc1=S,-,76,-,-
CC(C)(CCl)Nc1nc2ccccc2s1,-,-,.,-
COc1ccc(CNCCN2CCOCC2)cc1,-,-,28.2,-
CCCc1n[nH]c(=S)n1N,-,-,-,69
COc1ccc(S(=O)(=O)N2CCC(NC(=O)c3ccccc3)CC2)cc1,-,-,33,-
Cc1cc(C)n2nc(SCC(=O)NCc3ccc(Cl)cc3)nc2n1,-,-,-,-
Cc1nnc2c(Nc3ccccc3I)nc3nonc3n12,-2.8,-,-,-
C=C(C)CNC(=S)Nc1cc(Cl)ccc1Sc1nncn1C,-,-,-,79.2
COc1ccc2c(CC(=O)N3CCCSc4ccccc43)coc2c1,-,-,-,-
CCCOc1ccc(C(=O)O)cc1,-,-,.,-
COC(=O)Nc1sc(C)cc1C(=O)OC,-,-,-,-
CN(Cc1ccccc1)C(=O)COc1ccc(S(=O)(=O)N2CCCC2)cc1,-,-,40.5,-
O=C(CC1CCCCC1)NCC1CCCO1 (stereo unspecified),-,-,30.7,-
SMILES,AID504770,Polio RdRp inh,MenB inh,Mtb MbtI inh
NS(=O)(=O)c1cccc(S(=O)(=O)c2ccc(Cl)c(Cl)c2)c1,-,-,-,67
CCc1ccc(NC(=O)Nc2cn(C)c(=O)c3ccccc23)cc1,.,70,.,.
Cc1ccc(NC(=O)CSc2nc3n[nH]c(C)c3c(=N)n2-c2cccc(C)c2)cc1,.,-,.,.
CO[C@@]12[C@@H]3NC3CN1C1=C(C(=O)C(N)=C(C)C1=O)[C@@H]2COC(N)=O (stereo partly specified),-5.2,-,-,-
COc1ccc(Cl)cc1NC(=O)c1sc2nc(-c3ccc(OC)c(OC)c3)ccc2c1N,.,-,.,.
Cc1ccccc1N1C(=O)Cc2ccccc2C1=O,-,48,-,-
COC1(NS(=O)(=O)c2ccc(C)cc2)C(C)=CC(=O)C=C1C,-,.,.,93.7
Cc1csc(Nc2ccc(Cl)cc2)n1,-,-,-,62.5
CCN(CC)N=Nc1ccc(NC(C)=O)cc1,-,-,-,90
O=c1cccc2n1CC1CC2CN(c2nc(N3CCCCC3)nc(N3CCCCC3)n2)C1 (stereo unspecified),-2.7,-,-,-
NCC(=O)Nc1ccc(Br)cc1,-,-,-,-
Cc1cc2c(=O)[nH][nH]c(=S)n2n1,-,-,-,-
C/C(=N\NC(=O)CCc1ccc(S(=O)(=O)N2CCOCC2)cc1)c1ccc2c(c1)OCCO2,-,-,-,-
O=C(O)c1ccc2[nH]c3c(c2c1)CSCC3,-,84,-,.
Cn1c(CNC2CCCCC2)nc2ccccc21,-,.,.,.
Cc1[nH]n(-c2nc3ccccc3[nH]2)c(=O)c1C1OC(=O)c2ccccc21 (stereo unspecified),-,62,-,100
Cn1c(Cc2ccccc2)n[nH]c1=S,-,-,-,-
CCN(CC)CCNC(=O)c1cc2c(-c3cccc(OC)c3)nn(C)c2s1,.,83,.,.
C=CCn1c(=NC(=O)c2ccc(F)cc2)sc2cc(C(=O)OC)ccc21,-,.,.,.
CC1=C/C(=N\Nc2nncc3ccccc23)CC1,-,-,-,-
Cc1ccc(SCCC(=O)Nc2ccc(CC#N)cc2)cc1,-,-,-,-
Cn1nc(-c2ccc(C(C)(C)C)cc2)cc1N,-,.,.,.
Cc1c(P(=S)(N2CCOCC2)N2CCOCC2)cc(C#N)n1C,-,80.0,-,93.5
O=C(c1ccc2c(c1)N(Cc1ccc(Cl)cc1)C(=O)c1ccccc1S2=O)N1CCOCC1 (stereo unspecified),.,73,.,.
CC(NC(=O)C1CCCN(S(=O)(=O)c2ccc3c(c2)CC(C)N3C(=O)C2CC2)C1)c1ccccc1 (stereo unspecified),-,-,-,-
SMILES,AID504770,Polio RdRp inh,MenB inh,Mtb MbtI inh
CCN(CC)C(=O)Nc1cccc(Cl)c1,-,-,33,-
CN(C)C(CNC(=O)c1ccccn1)c1ccco1 (stereo unspecified),-,-,-,-
CCCNc1nc2ccccc2s1,-,-,-,-
CC(=O)NCCc1ccc(C(=O)O)cc1,-,-,-,-
C=C(C)C[N+](C)(C)Cc1c(C)ccc2ccccc12,-,-,-,.
NC(=O)CCS(=O)(=O)c1ccccc1,-,-,-,-
CCOc1ccc(NC2=CC(=O)C=CC2=O)cc1,-,-,.,98
O=C1C=CC(=O)N1Cc1ccccc1,-2.5,-,-,-
CC(C)c1ccc(OCC(=O)c2ccc(O)cc2O)cc1,-,-,.,-
CCOC(=O)CSc1nn(C)c(=S)s1,-,.,.,-
COC(=O)c1c(NC(=O)CCCOc2ccc(C)cc2)sc2c1C(C(=O)OC)CC2 (stereo unspecified),.,71.0,.,.
CC(C)[N+]1(C)C2CCC1CC(OC(=O)C(CO)c1ccccc1)C2 (stereo unspecified),.,-,-,-
CN1C(=O)/C(=C/c2ccccc2)NC1=S,-,-,-,-
NC(=S)NCC1CCCO1 (stereo unspecified),-,-,-,89.2
O=C(OCn1nnc2ccccc2c1=O)C1CCCCC1,-,-,-,-
Cc1cc(C)cc(CC(CC(=O)Nc2nccs2)C(=O)Nc2nccs2)c1 (stereo unspecified),-,.,.,.
Cc1cccc(C)c1OCc1nc2c3cnn(-c4ccccc4Br)c3ncn2n1,.,-,.,.
Cc1nn(C)c(Sc2ccc(Cl)cc2)c1C(N)=O,-,.,.,.
CC(NC(=O)Cn1[nH]c(=O)c2ccccc2c1=O)c1ccc(-n2ccnc2)cc1 (stereo unspecified),-,-,-,-
Cc1ccc2cc3cc(C(=O)NCCCN4CCN(Cc5ccccc5)CC4)oc3nc2c1,-,-,-,-
O=C(O)c1ccc(Br)c(C(=O)O)c1,-,-,-,.
CSC(N)=Nc1ccc(Cl)cc1,-2.55!,.,.,.
Cc1nn(C)c2c1S(=O)(=O)N=C(N1CCOCC1)S2,-,81,-,-
COc1ccc(-c2sccc2C(C)C(=O)O)cc1 (stereo unspecified),-,-,27,-
S=c1[nH]c2ccccc2n1Cc1ccccc1,-,-,-,84
CCOC(=O)c1c(NC(=O)c2ccc(S(=O)(=O)N3CCCC(C)C3)cc2)sc2c1CC(C)(C)NC2(C)C (stereo unspecified),.,-,.,.
O=C(OCC(=O)N1CCCCC1)c1ccccc1OCCOc1ccccc1,-,-,-,-
